# Measurements as given in PubChem BioAssay (EPA / NIEHS).
# “And” between values parts separate entries of the source, which are not always exact repeats. Equal entries are not always repeated. More than one record can exist for a structure, and the calls need not agree. The source made the active and inactive calls. Rule for the calls: active = hit-call score of the fitted dose curve at least 0.9, where 1 is the maximum; inactive = score below 0.9.
# Columns and labels:
# CD40, CD40 (gene 958) = assay: BSK_IMphg_CD40: BioMAP Diversity Plus: IMphg Assay for CD40 Biomarker Activity (AID 2284288); details: primary human endothelial cells with macrophages
# Method in brief: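 ELISA read-out of cell-surface CD40 at 24 h in human venular endothelial cell/macrophage co-cultures. Activity fitted in the positive direction against DMSO; parallel SRB staining (560 nm) gauges overt cytotoxicity.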
# [1] = read-out: TIMP metallopeptidase inhibitor 2 (TIMP2), TIMP2 (gene 7077); assay: BSK_hDFCGF_TIMP2: BioMAP Diversity Plus: hDFCGF Assay for TIMP metallopeptidase inhibitor 2 (TIMP2) Biomarker Activity (AID 2284289); details: primary human foreskin fibroblasts
# Method in brief: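 Primary human foreskin fibroblasts in the hDFCGF system, dosed for 24 h; TIMP-2 level measured by ELISA, fitted in the positive direction against DMSO; cytotoxicity checked in parallel by sulforhodamine B total protein staining.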
# [2] = read-out: Interleukin-1 alpha (IL1a), IL1A (gene 3552); assay: BSK_IMphg_IL1a: BioMAP Diversity Plus: IMphg Assay for Interleukin-1 alpha (IL1a) Biomarker Activity (AID 2284290); details: primary human endothelial cells with macrophages
# Method in brief: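 IL-1α is quantified by ELISA at 24 h in the endothelial/macrophage IMphg co-culture, with gain of signal fitted relative to DMSO. Parallel SRB total-protein staining flags overt toxicity.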
# [3] = read-out: E-selectin (Homo sapiens) (UniProt P16581); assay: BSK_IMphg_ESelectin: BioMAP Diversity Plus: IMphg Assay for Eselectin Biomarker Activity (AID 2284291); details: primary human endothelial cells with macrophages
# Method in brief: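 Analysed against DMSO baseline in the positive fitting direction, this endpoint is an ELISA read of E-selectin. It comes from human venular endothelial cells co-cultured with macrophages, sampled 24 h post-dose.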
# [4] = BSK_IMphg_SRB: Viability Assessment in the BioMAP Diversity Plus: IMphg Assay (AID 2284292); details: primary human endothelial cells with macrophages;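 note: measured one day after compound addition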
# Method in brief: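 SRB viability endpoint: cultures of human endothelial cells plus macrophages fixed with 10% TCA, stained with 0.1% SRB, read at 560 nm 24 h post-dosing. Only gain-of-signal fitted, relative to DMSO.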
# [5] = read-out: Macrophage colony-stimulating factor (MCSF), CSF1 (gene 1435); assay: BSK_IMphg_MCSF: BioMAP Diversity Plus: IMphg Assay for Macrophage colony-stimulating factor (MCSF) Biomarker Activity (AID 2284293); details: primary human endothelial cells with macrophages
# Method in brief: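 M-CSF was measured by ELISA in human venular endothelial cell/macrophage co-cultures dosed for 24 hours. Sulforhodamine B staining of parallel cultures assessed cytotoxicity; data fitted against DMSO baseline.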
# [6] = read-out: Interleukin-10 (IL10), IL10 (gene 3586); assay: BSK_IMphg_IL10: BioMAP Diversity Plus: IMphg Assay for Interleukin-10 (IL10) Biomarker Activity (AID 2284294); details: primary human endothelial cells with macrophages
# Description: BSK_IMphg is a cell-based, multiplexed-readout assay that uses venular endothelial cells and macrophages, a human vascular primary cell, with measurements taken at 24 hours after chemical dosing in a microplate: 96-well plate.BSK_IMphg_IL10 is an assay component measured in the BSK_IMphg assay. It measures IL-10 antibody related to regulation of gene expression using ELISA technology.Data from the assay component BSK_IMphg_IL10 was analyzed at the endpoint, BSK_IMphg_IL10, in the positive analysis fitting direction relative to DMSO as the negative control and baseline of activity. Using a type of binding reporter, gain or loss-of-signal activity can be used to understand protein changes. […]
# The levels of cell surface (or secreted, indicated by the prefix "s") biomarker endpoints were measured by ELISA. Overt cytotoxicity to cells in confluent adherent cultures (all systems other than the BT system) was assessed by measuring total protein levels using sulforhodamine B (SRB) staining in parallel cultures at the time of biomarker measurements, indicated as SRB endpoints. For proliferation assays for adherent cell types, individual cell types are cultured at sub-confluence and relative cell numbers quantified by SRB staining at time points optimized for each system (48 h: 3C and CASM3C systems; 72 h: BT and HDF3CGF systems; 96 h: SAg system). […] Plates were read after 6 h.
# [7] = BSK_IMphg_SRB.Mphg: Macrophage Viability Assessment in the BioMAP Diversity Plus: IMphg Assay (AID 2284295); details: primary human endothelial cells with macrophages
# Method in brief: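 Cytotoxicity read-out: parallel cultures fixed with 10% TCA, stained with 0.1% sulforhodamine B, read at 560 nm. System combines venular endothelium and macrophages; sampled 24 h post-dosing, fitted positively relative to DMSO control.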
# [8] = read-out: Thrombomodulin, THBD (gene 7056); assay: BSK_LPS_Thrombomodulin: BioMAP Diversity Plus: LPS Assay for Thrombomodulin Biomarker Activity (AID 2284296); details: primary human HUVEC with PBMC
# Method in brief: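 Thrombomodulin on the surface of LPS-activated endothelial/PBMC co-cultures was quantified by ELISA at 24 hours post-dosing, with DMSO as baseline. Parallel SRB total-protein staining flagged overt cytotoxicity.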
# [9] = IUF_NPC2c_oligodendrocyte_migration_120hr: Leibniz Research Institute for Environmental Medicine (IUF) 120-hour Neural Progenitor Cell Migration Assay for Oligodendrocyte Migration (NPC2c) (AID 2284297);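 note: O4-positive oligodendrocyte migration distance divided by radial glia migration distance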
# Method in brief: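 hNPC spheres (GW 16-19 cortex), PDL/laminin, DMEM/F12 3:1 + 1% N2, 37C. Dosing day 0–5, half feed day 3, DMSO ≤0.1%. Fixed 120 h; O4 ICC + Hoechst, HCI. Readout: mean oligodendrocyte distance from sphere edge / radial glia distance.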
# Chain of E-selectin (Homo sapiens) (P16581 whole entry, looked up): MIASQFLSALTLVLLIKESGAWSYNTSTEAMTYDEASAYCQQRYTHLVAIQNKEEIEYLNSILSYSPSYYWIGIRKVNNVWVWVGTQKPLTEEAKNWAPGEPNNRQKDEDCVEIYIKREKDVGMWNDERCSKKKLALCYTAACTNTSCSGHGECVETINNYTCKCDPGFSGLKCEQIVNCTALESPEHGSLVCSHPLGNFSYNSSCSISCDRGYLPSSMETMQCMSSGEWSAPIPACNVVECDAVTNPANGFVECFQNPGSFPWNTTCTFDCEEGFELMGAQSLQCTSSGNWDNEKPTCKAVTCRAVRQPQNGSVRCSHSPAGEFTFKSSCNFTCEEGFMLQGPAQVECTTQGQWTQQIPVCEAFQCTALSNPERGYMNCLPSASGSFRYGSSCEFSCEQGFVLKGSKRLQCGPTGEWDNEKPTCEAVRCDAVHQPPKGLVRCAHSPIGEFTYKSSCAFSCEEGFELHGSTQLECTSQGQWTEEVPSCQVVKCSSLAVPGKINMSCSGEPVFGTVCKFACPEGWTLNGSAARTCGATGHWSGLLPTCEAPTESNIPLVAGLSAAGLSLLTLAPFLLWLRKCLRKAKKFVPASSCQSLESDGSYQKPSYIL
smiles,measurement,setting,value
CCNS(=O)(=O)C(F)(F)C(F)(F)C(F)(F)C(F)(F)C(F)(F)C(F)(F)C(F)(F)C(F)(F)F,AC50,"CD40, CD40 (gene 958)",26.6 µM (active)
same,outcome,"CD40, CD40 (gene 958)",inactive
same,AC50,[1],30 µM (active) and 46.5 µM (active)
same,outcome,[2],inactive
same,AC50,[3],10.8 µM (active) and 30 µM (active)
same,outcome,[4],inactive
same,outcome,[5],inactive
same,outcome,[6],inactive
same,AC50,[7],30 µM (active)
same,outcome,[7],inactive
same,AC50,[8],54.5 µM (active)
same,outcome,[8],inactive
COC(=O)Nc1nc2ccccc2[nH]1,outcome,[9],inactive
O=P(OCCCl)(OCCCl)OCCCl,outcome,[9],inactive
CNC(=O)Oc1cccc2c1OC(C)(C)C2,outcome,[9],inactive
CC(C)(C)C(O)(CCc1ccc(Cl)cc1)Cn1cncn1 (configuration not stated),outcome,[9],inactive
CCCCOC(=O)c1ccccc1C(=O)OCc1ccccc1,outcome,[9],inactive
CCC[CH2][Sn]([Cl])([CH2]CCC)[CH2]CCC,AC50,[9],0.325 µM (active)
OCCOCCO,outcome,[9],inactive
CC(C)COC(=O)c1ccccc1C(=O)OCC(C)C,outcome,[9],inactive
COP(=S)(OC)SCN1C(=O)c2ccccc2C1=O,outcome,[9],inactive
[O-][Cl+]O,outcome,[9],inactive
